This note sets out measurements from PubChem BioAssay (NCATS).

Test [1] addresses Glucocorticoid receptor (Homo sapiens) (UniProt P04150). Briefly: qHTS assay for small molecule agonists of glucocorticoid receptor signaling (AID 588532; active means well fitted curve in the direction sought with a large enough effect in the signal ratio, with a control signal flat; the % refers to the signal ratio;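 further: 100% = dexamethasone at 0.1 µM and 0% = DMSO only wells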). Particulars: HeLa MMTV-bla, beta-lactamase ratio, agonist, 18 h; activation: stronger effect = higher value, percent of dexamethasone control, DMSO zero. The gist of the method: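 Quantitative HTS using CellSensor MMTV-bla HeLa cells in charcoal/dextran-treated serum; compounds tested up to 92 uM. After 18 h at 37 C, CCF4 dye reported reporter induction.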
(Quantitative high-throughput screening tests each substance at several concentrations.)

The target of test [2] is Vitamin D3 receptor (Homo sapiens) (UniProt P11473). Briefly: qHTS assay for small molecule antagonists of vitamin D receptor signaling (AID 588541). Further: potency means the concentration at half of the fitted maximal effect. In short, it runs like this: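 Antagonist-mode beta-lactamase reporter assay: HEK293T VDR-UAS-bla cells were exposed to titrated compound alongside 1-alpha,25-dihydroxyvitamin D3 at 3 nM final for 16 h. Values were normalized to the 50 nM agonist control and DMSO basal, with IC50 and efficacy from Hill equation fits.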

The nature of test [3]: qHTS assay for small molecule agonists of retinoid X receptor alpha signaling (AID 588544). Further: potency means the concentration at half of the fitted maximal effect.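 On activation: 0% = DMSO basal wells and 100% = reference agonist.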 Particulars: HEK293T RXRa-UAS-bla, beta-lactamase reporter, 18 h; 530 nm emission.
The target of test [4] is Retinoic acid receptor RXR-alpha (Homo sapiens) (UniProt P19793). Described as above.
Test [5] in a line: qHTS assay for small molecule agonists of the antioxidant response element (ARE) signaling pathway (AID 651741; active means well fitted activation curve with a large enough effect in the signal ratio; the % refers to the signal ratio; further: potency means the concentration at half of the fitted maximal effect). The gist of the method: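 Beta-lactamase reporter under ARE control in HepG2 cells, 2,000 per well, was induced by 16 h compound treatment at 37 C. Read-out was fluorescence from LiveBLAzer B/G FRET substrate after 2 h at room temperature.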
The nature of test [6]: qHTS assay for environmental chemicals that activate the Aryl hydrocarbon Receptor (AhR) signaling pathway (AID 651777; active means well fitted curve in the direction sought with a large enough effect; an effect the other way counts as inactive or inconclusive; further: % of control where 0% means no effect; nearly all actives have a fitted effect of over 15% in size). Particulars: 1A2-DRE human hepatoma cells, luciferase, 24 h; activation: stronger effect = higher value. In short, it runs like this: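 Quantitative HTS in stably transfected human liver-derived cells whose luciferase gene sits downstream of the CYP1A2 promoter and dioxin response element. After 24 hr exposure at 37 C, One-Glo luminescence was measured.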

Test [7] in a line: qHTS assay for small molecule agonists of the antioxidant response element (ARE) signaling pathway measured by Nrf2-dependant transcriptional activity - cell viability counter screen (AID 720653; active means well fitted curve in the direction sought with a large enough effect in the repeat runs; an effect the other way counts as inactive or inconclusive; further: potency means the concentration at half of the fitted maximal effect). Particulars: ARE-bla HepG2 viability, CellTiter-Glo ATP luminescence, 16 h; max response: stronger effect = lower value. In short, it runs like this:
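Cytotoxicity counter screen: intracellular ATP quantified by CellTiter-Glo luminescence in the same ARE-bla HepG2 plates, after 16 h compound exposure and a 2 h beta-lactamase substrate step.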

Test [8] can be described thus: qHTS assay for cell viability of HEK293 cells (AID 743288; active means well fitted curve in the direction sought with a large enough effect; an effect the other way counts as inactive or inconclusive; further: nearly all actives have a fitted effect of over 50% in size; further: potency means the concentration at half of the fitted maximal effect; on max response: on the % scale 0 is the no-effect control and ±100 the full control effect). Particulars: ATP luminescence (CellTiter-Glo), 18 h; max response: stronger effect = lower value. The gist of the method:
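HEK293, 18 h, 37 C, ATP luminescence. Cells at 2,000/well were allowed at least 5 h to settle before dosing; CellTiter-Glo developed 30 min at RT.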

A short description of test [9]: qHTS assay for cell viability of the p53RE-bla HCT-116 cell line (AID 743292; active means well fitted curve in the direction sought with a large enough effect; an effect the other way counts as inactive or inconclusive; further: nearly all actives have a fitted effect of over 55% in size; further: potency means the concentration at half of the fitted maximal effect). In short, it runs like this:
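Viability of compound-treated p53RE-bla HCT-116 cells is taken from ATP-dependent luciferase luminescence. Treatment lasts 16 h at 37 C after a 5 h settling period; detection follows 30 min at room temperature.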

Test [10] concerns the target Glucocorticoid receptor (Homo sapiens) (UniProt P04150). Briefly: qHTS assay for small molecule antagonists of glucocorticoid receptor signaling (AID 588533; active means well fitted inhibition curve with a large enough effect in the signal ratio, with a control signal flat, not every such curve was filed as active; the % refers to the signal ratio;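 further: cells stimulated with 2 nM dexamethasone as agonist; on the % scale 0 is the no-effect control and ±100 the full control effect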). In short, it runs like this:
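Antagonist-mode qHTS: compound titrations added to GRE-bla HeLa cells, then dexamethasone 2 nM final; 18 h, 37 C. CCF4 FRET fluorescence normalized to dexamethasone and DMSO; IC50 from Hill fit.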

Test [11] deals with Thyroid hormone receptor beta (Homo sapiens) (UniProt P10828). As to the kind of experiment: qHTS assay for small molecule agonists of thyroid hormone receptor beta signaling (AID 588545).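 Further: 0% = DMSO only and 100% = 10 nM T3.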 In short, it runs like this: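 Stimulation of a TR-driven beta-lactamase reporter was quantified in GripTite HEK 293 cells. Compound series ran for 18 hrs; curves were normalized to T3 and DMSO controls and fitted to yield EC50.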

Test [12] can be described thus: qHTS assay for small molecule activators of the p53 signaling pathway (AID 651743; active means well fitted activation curve with a large enough effect in the signal ratio, not every such curve was filed as active; the % refers to the signal ratio; further: series mostly up to about 92 µM; % of control where 0% means no effect). Particulars: HCT-116 p53RE-bla, beta-lactamase FRET ratio, 16 h; activation: stronger effect = higher value. The gist of the method:
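After 16 hours compound treatment at 37 C, HCT-116 cells stably expressing p53RE-driven beta-lactamase were loaded with LiveBLAzer B/G FRET substrate for 2 hours at room temperature. Fluorescence intensity served as the p53 activation read-out.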

The target in test [13] is Peroxisome proliferator-activated receptor alpha (Homo sapiens) (UniProt Q07869). As to the kind of experiment: qHTS assay for small molecule agonists of the peroxisome proliferator-activated receptor alpha (PPARalpha) signaling pathway (AID 651778; active means well fitted curve in the direction sought with a large enough effect; an effect the other way counts as inactive or inconclusive; further: % of control where 0% means no effect). Particulars: PathHunter PPARalpha complementation, chemiluminescence, 6 h; max response: stronger effect = higher value. In short, it runs like this:
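Chemiluminescence from complemented enzyme reported PPARalpha activation in cells after 6 hr of compound treatment at 37 C. The detection reagent was incubated for 60 min at room temperature, and compounds were scored as agonists.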

Test [14] can be described thus: qHTS assay for small molecule agonists of the antioxidant response element (ARE) signaling pathway measured by Nrf2-dependant transcriptional activity (AID 720636; active means well fitted curve in the direction sought with a large enough effect in the repeat runs; an effect the other way counts as inactive or inconclusive; further: potency means the concentration at half of the fitted maximal effect; on activation: % of control where 0% means no effect). The gist of the method: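 Quantitative HTS format in HepG2 cells stably expressing an ARE-luciferase reporter; 16 hr compound treatment at 37 C, luciferase signal detected with ONE-Glo.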
The nature of test [15]: qHTS assay for small molecule activators of the human pregnane X receptor (PXR) signaling pathway (AID 720659; call rule not given here; further: 0% is about no effect).
Test [16] concerns the target Peroxisome proliferator-activated receptor delta (Homo sapiens) (UniProt Q03181). Briefly: qHTS assay for small molecule agonists of peroxisome proliferator-activated receptor delta signaling (AID 588534).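 Further: 0% = DMSO basal wells and 100% = positive control agonist at 10 µM.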 In short, it runs like this:
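Agonist-mode beta-lactamase reporter readout (CCF4 dye, 2 h at RT) after 18 h at 37 °C exposure to a titration; Hill-equation fitting gave EC50 and maximal response.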

Test [17] has as its target Vitamin D3 receptor (Homo sapiens) (UniProt P11473). As to the kind of experiment: qHTS assay for small molecule agonists of vitamin D receptor signaling (AID 588543).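 Further: 0% = DMSO basal and 100% = reference agonist control.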 The gist of the method:
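Measured: β-lactamase reporter activity (CCF4, 405 nm excitation, 460/530 nm emission) in HEK293T VDR-UAS-bla cells after 16 h compound exposure at 37 °C. Normalization against 50 nM 1α,25-dihydroxyvitamin D3 and DMSO; Hill-fit EC50.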

Test [18] in a line: qHTS assay for small molecule antagonists of peroxisome proliferator-activated receptor delta signaling (AID 588535; active means well fitted inhibition curve with a large enough effect in the signal ratio, with a control signal flat, not every such curve was filed as active; the % refers to the signal ratio;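 on max response: cells co-treated with a PPAR-delta agonist as stimulator during compound exposure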). Particulars: HEK293T PPARd-UAS-bla, beta-lactamase FRET ratio, 18 h; 460 nm channel. In short, it runs like this: (§1)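 Titrations were run on PPAR-delta-UAS-bla HEK293T cells in charcoal/dextran-stripped serum, incubated 18 h at 37 C. CCF4 fluorescence (460/530 nm) after 2 h RT; Hill equation yields IC50 and maximal response.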

For test [19], the target named is Peroxisome proliferator-activated receptor delta (Homo sapiens) (UniProt Q03181). Described as above. The gist of the method: as §1
The target of test [20] is Peroxisome proliferator-activated receptor gamma (Homo sapiens) (UniProt P37231). Briefly: qHTS assay for small molecule agonists of peroxisome proliferator-activated receptor gamma signaling (AID 588536; active means well fitted curve in the direction sought with a large enough effect in the signal ratio, with a control signal flat, not every such curve was filed as active; the % refers to the signal ratio;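 further: 0% = DMSO basal wells and 100% = rosiglitazone at 2 µM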). In short, it runs like this:
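This is an agonist-mode beta-lactamase reporter assay in HEK293 PPAR-gamma-UAS-bla cells with 1% charcoal/dextran FBS. Compound titrations ran 16 h at 37 C before CCF4 detection. EC50 and efficacy are Hill fits scaled to 2 uM rosiglitazone (100%) and DMSO basal.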

For test [21] the target is unchanged. As to the kind of experiment: qHTS assay for small molecule antagonists of peroxisome proliferator-activated receptor gamma signaling (AID 588537; active means well fitted inhibition curve with a large enough effect in the signal ratio, with a control signal flat, not every such curve was filed as active; the % refers to the signal ratio;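 further: reporter cells co-stimulated with 50 nM rosiglitazone agonist during compound treatment; % of control where 0% means no effect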). In short, it runs like this: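 Antagonist-mode β-lactamase reporter screen run as a titration series. HEK293 PPARγ-UAS-bla cells are stimulated with rosiglitazone (50 nM final) for 16 h, then CCF4 is read at 460/530 nm. Data are scaled between DMSO and rosiglitazone and fitted to the Hill equation.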

Test [22] deals with Thyroid hormone receptor beta (Homo sapiens) (UniProt P10828). As to the kind of experiment: qHTS assay for small molecule antagonists of thyroid hormone receptor beta signaling (AID 588547; active means well fitted inhibition curve with a large enough effect in the signal ratio, with a control signal flat, not every such curve was filed as active; the % refers to the signal ratio;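 further: cells stimulated with 0.4 nM T3 agonist during compound exposure; series mostly up to about 77 µM; on the % scale 0 is the no-effect control and ±100 the full control effect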). Particulars: TR-UAS-bla HEK293, beta-lactamase ratio, antagonist mode, 18 h. The gist of the method:
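Inhibition of T3-driven (0.4nM final) beta-lactamase reporter activity was measured over 0.59 nM to 92 uM compound after 18 h at 37 C. The cells were GripTite HEK293 TR-UAS-bla in charcoal/dextran-stripped serum, with CCF4 ratio read-out and IC50 from Hill fits.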

SMILES strings stand for the structures. Inconclusive results are not listed. Activity calls are given as the source filed them. Unless noted, the call rests on the fitted dose curve.

Chain of Peroxisome proliferator-activated receptor delta (Homo sapiens) (Q03181 whole entry, looked up): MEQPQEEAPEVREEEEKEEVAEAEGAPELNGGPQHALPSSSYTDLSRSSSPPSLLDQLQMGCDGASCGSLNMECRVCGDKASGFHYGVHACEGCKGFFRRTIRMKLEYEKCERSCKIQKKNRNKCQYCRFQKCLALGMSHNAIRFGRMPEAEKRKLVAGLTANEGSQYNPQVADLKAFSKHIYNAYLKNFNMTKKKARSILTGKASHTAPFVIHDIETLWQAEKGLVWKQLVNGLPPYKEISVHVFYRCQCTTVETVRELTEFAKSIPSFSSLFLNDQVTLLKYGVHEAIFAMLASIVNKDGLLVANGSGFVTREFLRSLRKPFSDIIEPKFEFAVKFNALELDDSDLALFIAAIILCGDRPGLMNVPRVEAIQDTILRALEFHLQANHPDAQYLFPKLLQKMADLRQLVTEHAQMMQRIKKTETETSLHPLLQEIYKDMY
Chain of Glucocorticoid receptor (Homo sapiens) (P04150 whole entry, looked up): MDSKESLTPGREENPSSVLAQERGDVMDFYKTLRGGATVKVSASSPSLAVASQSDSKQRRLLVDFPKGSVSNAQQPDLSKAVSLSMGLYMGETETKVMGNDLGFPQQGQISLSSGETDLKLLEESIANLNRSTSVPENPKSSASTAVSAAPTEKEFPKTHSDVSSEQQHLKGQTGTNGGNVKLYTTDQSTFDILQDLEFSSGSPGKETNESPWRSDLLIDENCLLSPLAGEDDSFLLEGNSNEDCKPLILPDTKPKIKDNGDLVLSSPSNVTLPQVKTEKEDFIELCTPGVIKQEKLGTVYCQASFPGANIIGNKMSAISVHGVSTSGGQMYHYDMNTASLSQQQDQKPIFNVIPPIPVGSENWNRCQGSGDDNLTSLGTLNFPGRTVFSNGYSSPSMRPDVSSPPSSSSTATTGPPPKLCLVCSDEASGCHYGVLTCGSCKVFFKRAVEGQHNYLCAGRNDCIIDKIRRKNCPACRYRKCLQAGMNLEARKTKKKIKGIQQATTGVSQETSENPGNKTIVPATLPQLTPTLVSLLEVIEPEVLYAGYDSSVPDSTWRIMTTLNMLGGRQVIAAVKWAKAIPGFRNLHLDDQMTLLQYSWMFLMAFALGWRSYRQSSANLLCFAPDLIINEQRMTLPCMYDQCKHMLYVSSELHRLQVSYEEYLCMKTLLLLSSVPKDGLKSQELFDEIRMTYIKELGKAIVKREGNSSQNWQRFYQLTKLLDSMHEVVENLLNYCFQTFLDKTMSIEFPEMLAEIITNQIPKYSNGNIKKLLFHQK
Chain of Thyroid hormone receptor beta (Homo sapiens) (P10828 whole entry, looked up): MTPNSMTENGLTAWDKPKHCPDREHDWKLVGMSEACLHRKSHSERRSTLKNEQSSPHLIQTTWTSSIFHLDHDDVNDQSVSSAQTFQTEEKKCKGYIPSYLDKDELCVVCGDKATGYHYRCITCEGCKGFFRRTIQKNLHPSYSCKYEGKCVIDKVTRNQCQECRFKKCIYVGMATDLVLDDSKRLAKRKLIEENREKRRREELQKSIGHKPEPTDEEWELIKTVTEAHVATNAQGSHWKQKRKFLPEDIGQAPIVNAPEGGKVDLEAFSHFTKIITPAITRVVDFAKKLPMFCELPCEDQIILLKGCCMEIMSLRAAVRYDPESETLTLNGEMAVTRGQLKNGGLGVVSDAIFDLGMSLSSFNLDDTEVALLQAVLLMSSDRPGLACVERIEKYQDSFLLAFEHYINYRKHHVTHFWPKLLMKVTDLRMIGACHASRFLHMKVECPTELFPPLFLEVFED
Chain of Vitamin D3 receptor (Homo sapiens) (P11473 whole entry, looked up): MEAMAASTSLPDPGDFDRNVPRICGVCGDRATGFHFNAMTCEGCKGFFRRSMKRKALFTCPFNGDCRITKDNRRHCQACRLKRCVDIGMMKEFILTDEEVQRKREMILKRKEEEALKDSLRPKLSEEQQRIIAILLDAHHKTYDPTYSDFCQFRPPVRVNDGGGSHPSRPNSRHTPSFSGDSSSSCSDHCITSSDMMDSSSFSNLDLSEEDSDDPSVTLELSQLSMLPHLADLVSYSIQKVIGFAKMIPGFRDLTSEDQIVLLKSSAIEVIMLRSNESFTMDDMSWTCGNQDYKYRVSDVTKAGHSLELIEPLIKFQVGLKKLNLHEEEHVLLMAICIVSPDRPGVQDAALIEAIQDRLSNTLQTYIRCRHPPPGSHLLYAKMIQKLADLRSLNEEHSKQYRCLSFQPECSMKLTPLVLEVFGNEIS
Chain of Retinoic acid receptor RXR-alpha (Homo sapiens) (P19793 whole entry, looked up): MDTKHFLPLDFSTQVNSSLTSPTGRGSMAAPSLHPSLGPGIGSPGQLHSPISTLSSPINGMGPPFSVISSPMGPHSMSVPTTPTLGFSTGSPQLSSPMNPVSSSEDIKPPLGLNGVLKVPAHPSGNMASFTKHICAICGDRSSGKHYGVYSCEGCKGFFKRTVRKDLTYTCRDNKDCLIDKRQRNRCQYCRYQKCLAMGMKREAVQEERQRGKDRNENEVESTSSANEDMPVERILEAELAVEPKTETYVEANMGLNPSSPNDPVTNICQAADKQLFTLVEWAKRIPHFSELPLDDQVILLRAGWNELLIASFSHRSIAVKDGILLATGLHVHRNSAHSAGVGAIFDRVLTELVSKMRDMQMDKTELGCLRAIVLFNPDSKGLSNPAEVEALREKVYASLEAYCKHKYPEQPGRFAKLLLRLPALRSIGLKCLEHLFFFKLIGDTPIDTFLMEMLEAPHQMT
Chain of Peroxisome proliferator-activated receptor alpha (Homo sapiens) (Q07869 whole entry, looked up): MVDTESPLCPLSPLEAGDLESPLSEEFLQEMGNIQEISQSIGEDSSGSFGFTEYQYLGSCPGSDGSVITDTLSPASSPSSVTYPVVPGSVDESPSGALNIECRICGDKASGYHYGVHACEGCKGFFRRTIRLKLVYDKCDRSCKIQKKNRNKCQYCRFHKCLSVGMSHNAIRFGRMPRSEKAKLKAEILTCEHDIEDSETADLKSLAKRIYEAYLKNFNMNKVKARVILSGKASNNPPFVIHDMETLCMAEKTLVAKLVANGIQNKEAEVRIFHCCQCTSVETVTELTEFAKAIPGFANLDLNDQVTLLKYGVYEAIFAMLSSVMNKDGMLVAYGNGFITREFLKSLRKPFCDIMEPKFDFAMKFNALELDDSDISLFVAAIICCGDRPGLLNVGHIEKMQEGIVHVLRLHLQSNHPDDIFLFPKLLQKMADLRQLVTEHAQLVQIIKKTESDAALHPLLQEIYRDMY
Chain of Peroxisome proliferator-activated receptor gamma (Homo sapiens) (P37231 whole entry, looked up): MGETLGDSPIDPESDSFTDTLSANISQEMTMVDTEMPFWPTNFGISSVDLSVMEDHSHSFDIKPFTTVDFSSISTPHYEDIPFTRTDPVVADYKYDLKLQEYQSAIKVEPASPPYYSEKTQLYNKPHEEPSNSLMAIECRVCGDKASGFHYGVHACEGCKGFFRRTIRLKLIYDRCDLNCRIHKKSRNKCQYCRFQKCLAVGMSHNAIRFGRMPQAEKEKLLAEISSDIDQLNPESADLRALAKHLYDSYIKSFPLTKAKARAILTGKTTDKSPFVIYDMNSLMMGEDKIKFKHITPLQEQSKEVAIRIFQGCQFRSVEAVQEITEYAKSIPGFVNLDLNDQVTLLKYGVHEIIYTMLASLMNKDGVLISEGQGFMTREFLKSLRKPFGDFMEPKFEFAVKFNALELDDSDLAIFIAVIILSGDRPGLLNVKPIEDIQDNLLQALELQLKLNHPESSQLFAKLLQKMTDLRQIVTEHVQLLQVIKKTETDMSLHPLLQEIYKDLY

As to `CCC[CH2][Sn]([CH2]CCC)([CH2]CCC)[O][Sn]([CH2]CCC)([CH2]CCC)[CH2]CCC`, the activation was 3.22% (inactive) in test [1] and 0.111% (inactive) in test [6]. Besides, the Potency in [2] was 22.4 µM (active); in test [4], 0.355 µM (active); in test [5], 27.3 µM (active); in [7], 22.4 µM (active); in [8], 31.6 µM (active); in [9] it was 22.4 µM (active). In addition, the max response in test [3] is -23.3%.
As for `C1CC[CH]([Sn]([CH]2CCCCC2)[CH]2CCCCC2)CC1`, the activation in test [1] was -10.4% (inactive); in test [12], -8.17% (inactive); in [6] it was 3.62% (inactive). In addition, the Potency entry in test [10] and in [11] was “inactive” each time. In addition, the Potency in [5] is 19.3 µM (active); in [14], 13.7 µM (active); in test [8], 31.6 µM (active); in test [9] it was 39.8 µM (active). Besides, in test [13], the max response is -0.731% (inactive). In test [15], the outcome was inactive.
On to `CCOC(=O)C1=NN(c2ccc(Cl)cc2Cl)C(C)(C(=O)OCC)C1` (stereo unspecified), for which the outcome in test [16] was inactive.
For `C=CCOC(=O)CC(C)C`, the call in [16] was inactive.
Same read-out and setting: the value for `CCOc1ccc(NC(C)=O)cc1N` was “inactive”; that for `CC(C)[C@@H]1CC[C@@H](C)C[C@H]1O` was “inactive”.
`CCCCOCCOCCSC#N`: in [16], the result was inactive.
The same measure, in the same setting: the value for `NCCCCCCN` was “inactive”.
The same measure, in the same setting: the value for `Nc1ccc2c(c1)C(=O)c1ccccc1C2=O` was “inactive”.
Regarding `CC1(C)[C@@H](C=C(Cl)Cl)[C@@H]1C(=O)OCc1cccc(Oc2ccccc2)c1`, the result in test [16] and in test [17] was inactive. Besides, the Potency result in test [11] is “inactive”.
For the compound `CC(C)[C@H](C(=O)O[C@H](C#N)c1cccc(Oc2ccccc2)c1)c1ccc(Cl)cc1`, the call in [16] was inactive. The max response is 2% in test [18], -3.66% in [3], 0.0129% (inactive) in [13] and -17.9% (inactive) in [8]. Moreover, the Potency result in [19], in test [20], in test [21], in test [4], in test [11] and in [14] was “inactive” each time. Moreover, the Potency entry in [9] was “inactive”. Also, the activity change % (negative = inhibition) in test [22] is -0.522% (inactive). The Potency in test [5] is 61.1 µM (active). Further, the activation in test [12] is -0.0449% (inactive); in [6], 0.849% (inactive).
